In all, about 4,400 compounds went through this assay and about 390 (8.9%) showed an effect of 50% or more. This is one part of a sample in which strong results are shown more often than they occur.
tested on: Trypanosoma brucei; test: DNDI: Inhibition of Human African Trypanosomiasis, SBRI 427, in vitro at 2 ug.mL-1; assay type: functional

| Structure (SMILES) | % inhibition |
| --- | --- |
| Fc1ccc(-c2nc(CN(Cc3ccccn3)Cc3ccccn3)co2)cc1 | 48% |
| CC1CC(N/C(=N\O)c2cccnc2Oc2c(F)cccc2F)CC(C)(C)C1 (stereo not given) | 98% |
| CC(NCc1coc(-c2ccc(OC(F)(F)F)cc2)n1)c1cccc2ccccc12 (stereo not given) | -34% |
| CCOc1cccc(-c2nc(Cn3cc(C)nc3CC)co2)c1 | 7% |
| CN(CCc1ccccn1)Cc1coc(-c2ccc(Cl)cc2Cl)n1 | -26% |
| CCOc1ccccc1-c1nc(CN(C)C2CCN(C)CC2)co1 | -1% |
| Oc1ccc(-c2nc(CNC3CCCCCC3)co2)cc1 | 16% |
| C=CCc1ccc(Oc2ncccc2/C(N)=N/O)c(OC)c1 | 18% |
| CC(C)c1ccc(N/C(=N\O)c2cccnc2OCC(C)(C)C)cc1 | 14% |
| Cc1cccc(N2CCN(Cc3coc(-c4ccccc4F)n3)CC2)c1C | -33% |
| Cc1ccccc1-c1nc(CN2CCN(c3ccc(F)cc3)CC2)co1 | -10% |
| O/N=C(/c1ccnc(Oc2ccc(Cl)cc2)c1)N1CCCCCC1 | 18% |
| Cc1ccc(Oc2nc(C)ccc2/C(=N/O)Nc2ccccc2)c(C)c1 | -4% |
| COc1ccc(OC)c(NCc2coc(-c3ccco3)n2)c1 | -5% |
| COc1ccc(-c2nc(CNCc3ccc(C(F)(F)F)cc3)co2)cc1 | 2% |
| CC(NCc1coc(-c2cccc3ccccc23)n1)c1ccccc1 (stereo not given) | 26% |
| C=CCN(C)Cc1coc(-c2ccc(OC)cc2)n1 | 18% |
| O=C(C1CCCO1)N1CCN(Cc2coc(-c3ccc(C(F)(F)F)cc3)n2)CC1 (stereo not given) | 4% |
| c1ccc2c(-c3nc(CNCc4ccncc4)co3)cccc2c1 | 6% |
| Cc1ccc(Oc2ccc(/C(=N/O)N3CCN(c4ccccc4)CC3)cn2)c(C)c1 | 18% |
| O/N=C(\NC1CCC1)c1cccnc1OCC1CCCCC1 | 99% |
| CCOc1ccccc1-c1nc(CN2CCN(C(=O)C3CCCO3)CC2)co1 (stereo not given) | 8% |
| CCOc1ccc(Oc2cc(/C(=N/O)NC3CCCCC3)ccn2)cc1 | 51% |
| COc1ccc(CN/C(=N\O)c2ccc(Oc3cccc4c3CCCC4)nc2)cc1 | 32% |
| Clc1ccc(-c2nc(CNCCCN3CCCC3)co2)c(Cl)c1 | 98% |
| CCOc1ccccc1-c1nc(CNCc2ccc(C(F)(F)F)cc2)co1 | 6% |
| O/N=C(\NCc1ccccc1)c1ccc(Oc2ccc(-n3ccnc3)cc2)nc1 | 16% |

| Structure (SMILES) | % inhibition |
| --- | --- |
| Cc1ccc2cccc(Oc3cc(/C(=N/O)NCc4cccs4)ccn3)c2n1 | 6% |
| Cc1ccc(Oc2ncccc2/C(N)=N/O)c2c1CCC2 | 9% |
| Fc1ccc(-c2nc(CNCc3ccncc3)co2)cc1 | -3% |
| Cc1cn(Cc2coc(-c3cccc4ccccc34)n2)cn1 | 1% |
| CCOc1cccc(-c2nc(CNCCC3CCCN3C)co2)c1 (stereo not given) | 99% |
| CC(C)(C)CN/C(=N\O)c1ccc(Oc2cc(Cl)ccc2Cl)nc1 | 99% |
| CCN(CC)CCNCc1coc(-c2ccccc2Cl)n1 | -11% |
| COc1cccc(Oc2ccc(/C(=N/O)N3CCSC3)cn2)c1 | 6% |
| CC(C)c1ccc(Oc2ncccc2/C(=N/O)N2CCC=N2)cc1 | -4% |
| Cn1nc(C(C)(C)C)cc1NCc1coc(-c2ccc(C(C)(C)C)cc2)n1 | -5% |
| CCC(C)(C)N/C(=N\O)c1cccnc1Oc1ccc(-n2cncn2)cc1 | 45% |
| CC1CCCCC1NCc1coc(-c2ccccc2Cl)n1 (stereo not given) | -2% |
| Cc1ccc(Oc2nc(C)ccc2/C(=N/O)N2CCN(c3ccccc3)CC2)c(C)c1 | 15% |
| CCOc1ccccc1CN/C(=N\O)c1ccc(C)nc1Oc1ccc(C)cc1 | 67% |
| CCOc1ccccc1-c1nc(CN2CCN(C(c3ccccc3)c3ccccc3)CC2)co1 | 5% |
| CCC(NCc1coc(-c2cccs2)n1)c1ccccc1 (stereo not given) | -5% |
| O/N=C(\NCc1ccncc1)c1ccc(Oc2c(F)c(F)cc(F)c2F)nc1 | 6% |
| COc1cccc(Oc2ccc(/C(=N/O)Nc3ccc(C(C)C)cc3)cn2)c1 | -4% |
| Cc1cccc(CNCc2coc(-c3cccc(C)c3)n2)c1 | -10% |
| CCOc1ccc(-c2nc(CNC3C[C@@H]4C[C@H]([C@H]3C)C4(C)C)co2)cc1 (stereo not given in full) | 78% |
| C=COCCCNCc1coc(-c2ccc(OC)cc2)n1 | -2% |
| Cc1ccc(/C(=N/O)n2nc(C)cc2C)c(Oc2ccc3ccccc3c2)n1 | 6% |
| CCOc1ccc(-c2nc(CNC3C[C@H]4C[C@@H]([C@@H]3C)C4(C)C)co2)cc1 (stereo not given in full) | -5% |
| CSc1ccc(Oc2nc(C)ccc2/C(=N/O)n2ccnc2)cc1 | -8% |
| CCOc1ccccc1-c1nc(CN2CCN(c3cccc(OC)c3)CC2)co1 | -3% |
| CCCCC(CC)CNCc1coc(-c2ccc(Br)cc2)n1 (stereo not given) | -12% |
| Cc1cc(Oc2ccc(/C(=N/O)NC3CCC(C)CC3)cn2)cc(C(C)C)c1 (stereo not given) | 19% |

| Structure (SMILES) | % inhibition |
| --- | --- |
| Cc1ccc(-c2nc(CNC(c3ccccc3)c3ccccc3)co2)cc1 | -9% |
| CCOc1ccc(Oc2cc(/C(=N/O)NCc3ccc(C)o3)ccn2)cc1 | 24% |
| CCN(C)Cc1coc(-c2cccc(F)c2)n1 | -10% |
| Fc1ccc(-c2nc(CN3CCN(c4ccc(F)cc4)CC3)co2)cc1 | 52% |
| c1ccc(-c2nc(CN3CCC4CCCCC4C3)co2)cc1 (stereo not given) | 37% |
| O/N=C(/c1ccnc(Oc2ccc(Cl)cc2)c1)N1CCCCC1 | 23% |
| CSc1ccc(Oc2nc(C)ccc2/C(=N/O)NC2CCC2)cc1 | 3% |
| Cc1cccc(Oc2ncccc2/C(=N/O)NCc2ccncc2)c1C | 5% |
| COc1ccc(Oc2nc(C)ccc2/C(=N/O)NCc2ccccc2F)cc1 | -6% |
| Clc1ccc(-c2nc(CNCCN3CCCC3)co2)c(Cl)c1 | -4% |
| CSc1ccc(Oc2nc(C)ccc2/C(=N/O)NCc2ccco2)cc1 | -3% |
| Cc1ccc(-c2nc(CNCC(C)(C)CN(C)C)co2)cc1 | 10% |
| Cc1cc(C)cc(Oc2ccc(/C(=N/O)NC3CCC3)cn2)c1 | 99% |
| CCN(CC)CCN(CC)Cc1coc(-c2cccs2)n1 | 1% |
| Cc1ccccc1-c1nc(CNC23C[C@H]4C[C@@H](C2)C[C@@H](C3)C4)co1 | 49% |
| O/N=C(\Nc1ccccc1)c1cccnc1Oc1ccccc1F | 2% |
| Cc1ccc(/C(=N/O)NCC(C)(C)C)c(OCc2cccc(F)c2)n1 | 96% |
| CCC(CC)N/C(=N\O)c1ccc(Oc2cccc3c2CCCC3)nc1 | 76% |
| COc1cccc(-c2nc(CN(C)CCc3ccccc3)co2)c1 | 1% |
| Cc1cc(C)cc(Oc2ccc(/C(=N/O)NCC(C)(C)C)cn2)c1 | 98% |
| CCN(Cc1coc(-c2ccc(C(F)(F)F)cc2)n1)c1ccccc1 | 4% |
| CC(C)c1ccc(N/C(=N\O)c2ccc(Oc3ccc4oc5ccccc5c4c3)nc2)cc1 | 25% |
| C=CCc1ccc(Oc2cc(/C(=N/O)NCc3cccc(OC)c3)ccn2)c(OC)c1 | 35% |
| CCC(CC)N/C(=N\O)c1cccnc1Oc1ccc(OC)cc1 | 100% |
| O/N=C(/c1ccc(Oc2cc(Cl)ccc2Cl)nc1)N1CCSCC1 | -11% |
| O/N=C(\NC1CCCCC1)c1ccnc(Oc2ccc(F)c(Cl)c2)c1 | 88% |
| O=Cc1nccn1Cc1coc(-c2ccc(Br)cc2)n1 | 11% |

| Structure (SMILES) | % inhibition |
| --- | --- |
| CC(C)c1ccc(COc2ncccc2/C(=N/O)NC2CCCC2)cc1 | 21% |
| COCCN/C(=N\O)c1ccc(Oc2cc(C)cc(C(C)C)c2)nc1 | 17% |
| COc1cc(C)ccc1Oc1nc(C)ccc1/C(=N/O)NCc1cc(F)cc(F)c1 | 98% |
| C=CCN1CCN(/C(=N\O)c2ccc(C)nc2OCc2ccccc2F)CC1 | 3% |
| CC(=O)c1ccc(N2CCN(Cc3coc(-c4ccccc4Cl)n3)CC2)cc1 | -7% |
| CCc1ccc(Oc2ccc(/C(=N/O)NCc3ccc(OC)cc3)cn2)cc1 | 22% |
| CC1CC(C)CN(/C(=N\O)c2ccc(Oc3ccc(Cl)cc3)nc2)C1 (stereo not given) | 0% |
| N#CCCN(Cc1coc(-c2ccc(Cl)cc2Cl)n1)CC1CCCO1 (stereo not given) | 9% |
| CN(C)CC(C)(C)CNCc1coc(-c2ccc(C(C)(C)C)cc2)n1 | 9% |
| Cc1ccc(/C(=N/O)NCc2ccccc2)c(Oc2cccc(F)c2)n1 | 13% |
| CCOc1ccccc1-c1nc(CNCCCn2ccnc2)co1 | 32% |
| CC1CC(C)CN(Cc2coc(-c3cccc4ccccc34)n2)C1 (stereo not given) | 28% |
| CCCCCC(C)NCc1coc(-c2ccc(OC)cc2)n1 (stereo not given) | 23% |
| COc1cccc(-c2nc(Cn3ccnc3C)co2)c1 | 31% |
| CCOc1ccccc1-c1nc(CN(C)Cc2ccccc2)co1 | 4% |
| Brc1ccccc1-c1nc(CNC2CCCCCCCCCCC2)co1 | 59% |
| Cc1cc(Oc2ccc(/C(=N/O)N(C)Cc3cccnc3)cn2)cc(C(C)C)c1 | 12% |
| CCN(/C(=N\O)c1ccc(C)nc1Oc1cccc(C(C)C)c1)C(C)C | -4% |
| CN(Cc1coc(-c2ccccc2Cl)n1)CC1OCCO1 | 8% |
| COc1cccc(OC)c1CNCc1coc(-c2ccc(C(C)(C)C)cc2)n1 | 100% |
| CCc1nccn1Cc1coc(-c2cc(OC)c(OC)c(OC)c2)n1 | 9% |
| Clc1ccc(-c2nc(Cn3ccnc3)co2)c(Cl)c1 | 5% |
| Cc1ccc(Oc2nc(C)ccc2/C(=N/O)N2CCCCC2)c(C)c1 | 0% |
| COc1ccc(Oc2ncccc2/C(=N/O)NC2CCc3ccccc32)cc1 (stereo not given) | 97% |

Source: ChEMBL document CHEMBL1857833, “Screening and optimization of specific chemical series against human African Trypanosomiasis (HAT)”
